Data published in PubChem BioAssay (NCATS).
Records with an inconclusive call do not appear. The source made the active and inactive calls. The call rests on the fitted dose curve; in most records, active means well fitted curve in the direction sought with a large enough effect; inconclusive means small, poorly fitted or top-dose-only effect, or another doubt; inactive means no such curve, though single readings can be large or run the other way.

Experiment: HPAF-II 18hr Apoptosis Induction qHTS against the NCATS CANVASS Library (AID 1347360)
Conditions: HPAF-II caspase-3/7 luminescence; series mostly up to 46.1 µM
Excerpt: Natural products and their derivatives continue to be wellsprings of nascent therapeutic potential. However, many laboratories have limited resources for biological evaluation, leaving their previously isolated or synthesized compounds largely or completely untested. To address this issue, the Canvass library of natural products was assembled (https://tripod.nih.gov/canvass), in collaboration with academic and industry researchers, for quantitative high-throughput screening (qHTS) across a diverse set of cell-based and biochemical assays. The pure (>85% purity by liquid chromatography/mass spectrometry [LC/MS]) Canvass library of 346 natural products were submitted by 45 academic laboratories and companies around the world. We collected pure natural products to circumvent deconvolution and structure elucidation due to time and resource limitations. The library was formatted into 1536-well plates and evaluated in 50 qHTS (in an 11-pnt concentration series) bioassays with broad scope of disease-relevant mechanisms. The resulting data set from 50 different assays was then systematically analyzed to identify overall trends and specific natural products with interesting biological activities. Reported herein are the results of each individual qHTS and their corresponding assay protocol. The Caspase-Glo (R) (Promega) is a homogeneous, luminescent assay that measures caspase activity. The detection substrate contains tetrapeptide sequence DEVD in an "add-mix-measure" format. The reagent generates a luminescent signal produced by a thermostable luciferase. The luminescence is proportional to the amount of caspase activity in the assay reaction. National Center for Advancing Translational Sciences (NCATS), Rockville, MD National Institute of Health (NIH), Bethesda, Maryland
Cancer Cell Apoptosis Assay 1. In a 1536 well, white solid bottom tissue culture plates (Corning 7494), HPAF-II cancer cells in DMEM + 10% FBS + 1% P/S media were dispensed in each well at a final concentration of 500 cells / well (5uL volume) using the Multidrop Combi (Thermo Fisher Scientific) dispenser. 2. Compounds were pin transferred (~23nL volume) via Wako Pin-tool (Wako Automation, Richmond VA) equipped with a 1536 pin head. The assay plates were treated with compounds in a concentration series with a final concentration range of 0.17nM to 103uM. 3. Doxorubicin was used as a control in a 16pnt titration (1mM; 1:2 dilution; 16-points; n = 2; column 3, rows 1 - 32) and was pin transferred via Wako Pin-tool equipped with a 1536 pin head. The final concentration range of doxorubicin is 0.1nM - 4uM. 4. The assay plates were incubated for 18 hours at 37 degrees C/5% CO2/95% Rh. 5. 3uL Caspase-Glo 3/7 (R) (Promega) detection reagent was then added to the assay plates (columns 2 - 48, rows 1 - 32) and incubated at room temperature, covered from light, for 15 min. 6. Luminescence signal was acquired via the ViewLux plate reader (PerkinElmer) using a clear filter, 20 second exposure and 2x binning settings.

Row | SMILES | outcome
1 | CC[C@@H]1CN2CC[C@@]3(O)C(=Nc4cccc(OC)c43)[C@@H]2C[C@@H]1/C(=C\OC)C(=O)OC | inactive
2 | CN(C)Cc1c[nH]c2ccccc12 | inactive
3 | NCCc1ccccc1 | inactive
4 | CCN1C[C@]2(C)CC[C@@H](O)[C@]34C1[C@H](C[C@H]23)C12CCC(CC14)[C@](O)(CO)[C@H]2O (stereo not given in full) | inactive
5 | CCCCC[C@@H]1OC(=O)[C@@H](C)N(C)C(=O)[C@H](CCCCC)OC(=O)C(C)N(C)C(=O)[C@H](CCCCC)OC(=O)[C@@H](C)N(C)C(=O)[C@H](CCCCC)OC(=O)C(C)N(C)C1=O (stereo not given in full) | inactive
6 | CC[N@@+]1([O-])C[C@]2(C)CC[C@@H](O)[C@@]34C5C[C@H]6CC[C@@]5(C(C[C@H]23)C41)[C@H](O)[C@@]6(O)CO (stereo not given in full) | inactive
7 | CO[C@@H](/C=C/CC/C=C/C(=O)O)[C@@H](O)[C@H](C)/C=C(\C)[C@@H](O)[C@H](C)C(=O)CCCC1CC(=O)NC(=O)C1 | inactive
8 | CN1C(=O)[C@]23CC4C(C)(C)[C@@]5(C[C@@]41CN2CC[C@@]3(C)O)C(=O)Nc1c5ccc2c1OC=CC(C)(C)O2 (stereo not given in full) | inactive
9 | CO[C@H](c1ccccc1)[C@H]1NC(=O)C(C)NC(=O)C(C[C@@H](C)CO)N(C)C(=O)[C@@H](C(O)c2cn(C(C)(C)C3CO3)c3ccccc23)NC(=O)C(C(C)C=C(C)C)NC(=O)C(CC(C)C)N(C)C(=O)C(C(C)C)NC1=O (stereo not given in full) | inactive
10 | COc1ccc2c3c([nH]c2c1)C(C)=NCC3 | inactive
11 | COc1ccc2c(c1)[nH]c1c(C)nccc12 | inactive
12 | CC1=CC2CC[C@@H]3[C@@H](C)C[C@H](C)[C@@H](C1)N23 (stereo not given in full) | inactive
13 | CCCC[C@@H]1CC[C@H]2CCCC(CCC)N12 (stereo not given in full) | inactive
14 | O=C(c1ccccc1O)c1[nH]c(Cl)c(Cl)c1-n1c(C(=O)c2ccccc2O)cc(Cl)c1Cl | inactive
15 | C=C1[C@@H](C)[C@H]2[C@H](Cc3ccccc3)NC(=O)[C@]23OC(=O)/C=C/[C@H](O)CCC[C@@H](C)C/C=C/[C@H]3[C@@H]1O | inactive
16 | CC1=CC(=O)C2=C(C)C[C@H](O)[C@@H]3[C@H](OC(=O)[C@@H]3C)[C@@H]12 | inactive
17 | CCC[C@H]1CC[C@H]2[C@H](C)CCC[C@H]2N1 | inactive
18 | CNCCc1ccc(O)cc1 | inactive
19 | c1ccc2c3c([nH]c2c1)CNCC3 | inactive
20 | C[C@]12CC(O)C3[C@@H](CCC4C[C@@H](O)CC[C@@]43CO)[C@@]1(O)CCC2C1=CC(=O)OC1 (stereo not given in full) | inactive
21 | CO[C@@H](/C=C/CC/C=C/C(=O)O)[C@@H](O)[C@H](C)[C@@H](O)/C(C)=C/[C@H](C)C(=O)CCCC1CC(=O)NC(=O)C1 | inactive
22 | CCN1C[C@]2(C)CC[C@H](O)[C@]34C1C(C[C@H]23)[C@@]12CC[C@H](CC14)[C@](O)(COC(=O)c1ccc(OC)c(OC)c1)[C@H]2O (stereo not given in full) | inactive
23 | CNCCc1ccccc1 | inactive
24 | COC(=O)C1=C2Nc3ccccc3[C@@]23CCN2CC(C(C)=O)C1C[C@H]23 (stereo not given in full) | inactive
25 | CNCCc1c[nH]c2ccccc12 | inactive
26 | CC(=O)N[C@H]1CCN2CCC[C@H]12 | inactive
27 | COc1ccc(C23Oc4cc(OC)cc(OC)c4[C@](O)([C@H](c4ccccc4)C2C(=O)NCCCCNC(=O)c2ccccc2)[C@@H]3O)cc1 (stereo not given in full) | inactive
28 | C/C=C1/CN2CC[C@]34C(=Nc5ccccc53)[C@@H]2C[C@@H]1[C@H]4C(=O)OC | inactive
29 | CC=C1CN(C=O)[C@H]2C[C@@H]1[C@@H](C(=O)OC)[C@@]13CCOC21Nc1ccccc13 (stereo not given in full) | inactive
30 | CCC(=O)CCCCC[C@@H]1NC(=O)[C@H]2CCCCN2C(=O)[C@H]([C@@H](C)CC)NC(=O)[C@H](Cc2cn(OC)c3ccccc23)NC1=O | inactive
